The campaign covered roughly 48,000 compounds. About 13,000 (27%) showed an effect of 50% or more. The list shows a part of the results.
Test system: Wolbachia pipientis
Assay: Anti-Wolbachia Cell-Based Screen
Assay type: functional
Design: scale not given: in the data most compounds retested in dose-response had high values
Settings: 5 µM

Row | Structure (SMILES) | Percent Effect [%]
1 | O=C(c1cc2c(s1)CCCC2)N1CCCC1Cn1cccn1 (centres undefined) | 141.2
2 | CC(=O)c1sc(C(NC(=O)c2ccccc2)C2CC2)nc1C (centres undefined) | 5.718
3 | O=C(c1ccc2nncn2c1)N1CCCC(n2ccnc2)C1 (centres undefined) | 105.7
4 | CC(=O)N1CCCN(C(=O)NCCCc2cn[nH]c2C)CC1 | 5.241
5 | CCc1nccn1C1CCCN(C(=O)c2csc(C3CC3)n2)C1 (centres undefined) | 96.06
6 | O=C(c1cc(C2CC2)no1)N1C[C@H]2CC[C@@H]1CN(Cc1ccccn1)C2 | -3.322
7 | O=C(CCOCC(F)(F)F)NS(=O)(=O)c1cccnc1 | 3.556
8 | Cc1cc2n(n1)CC(CNC1CCN(C(=O)C3CC3)CC1)CN2 (centres undefined) | 1.236
9 | CCOc1cc(CNC(=O)NC2CC=CC2)ccc1OC(F)F | -3.557
10 | CC(C)(C)C(=O)N1CCCc2c(cnn2-c2ccccc2)C1 | 70.74
11 | COc1cccc(C(=O)NS(=O)(=O)c2cccc(C#N)c2)c1 | 105.7
12 | CCS(=O)(=O)N1CCCn2cnc(COc3cccnc3)c2C1.O=C(O)C(F)(F)F | 90.76
13 | Cc1nc(CN2CCCC(NCc3ccsc3)C2)no1 (centres undefined) | 1.864
14 | c1cc(-c2cnccn2)cc(-c2ccn(CCN3CCCC3)n2)c1 | 1.985
15 | Cc1cc2nc(C(C)C)cc(NCCc3ccncc3)n2n1 | 142
16 | COc1ccccc1CC1CCCN(C(=O)c2cn[nH]c2C)C1 (centres undefined) | -7.935
17 | CN(CC(F)F)C(=O)c1cn(-c2ccc(Br)cc2)cn1 | 1.903
18 | O=S(=O)(C1CC1)N1CCCC2(COCCN(c3nncs3)C2)C1 (centres undefined) | 1.243
19 | Cc1cccc(CNc2cc(C3CCCNC3)ccn2)n1.Cl (centres undefined) | 115.3
20 | Cn1cncc1C(=O)N1C[C@@H]2CCN(c3cnccn3)C[C@@H]2C1.O=C(O)C(F)(F)F | -2.415
21 | Fc1cccc(N2CCCC3(CN(Cc4ccccn4)CCO3)C2)c1.O=C(O)C(F)(F)F.O=C(O)C(F)(F)F.O=C(O)C(F)(F)F (centres undefined) | -3.088
22 | Cc1c(C(C)NC2CCCC2)cnn1-c1ccc(F)cc1F (centres undefined) | 1.139
23 | CN(C(=O)c1ncn2c1CN(C)S(=O)(=O)c1ccccc1-2)C1CC1.O=C(O)C(F)(F)F | 110.5
24 | N#Cc1cccc(S(=O)(=O)NC2CCN(CC(F)(F)F)C2)c1 (centres undefined) | 11.74
25 | O=C(CCOCc1ccccc1)N1CCCC1c1noc(C2CC2)n1 (centres undefined) | 14.67

Row | Structure (SMILES) | Percent Effect [%]
26 | Cc1c(C(=O)N2CCCC(O)(CN(C)C)CC2)c2cc(O)ccc2n1C (centres undefined) | -7.516
27 | Cc1ccc(S(=O)(=O)NC(=O)C2(c3ccccc3)CCC2)c(C)c1 | 104.1
28 | Cc1cnn(CCNCc2ccccc2C#N)c1 | -11.13
29 | COCC(=O)N1CCC2(CC1)CC(COC)N(Cc1ccccn1)C2.O=C(O)C(F)(F)F (centres undefined) | 100.7
30 | CC(=O)N[C@H]1CCN(C(=O)c2cc(Cn3cnc4ccccc43)[nH]n2)C1 | -30.35
31 | CC(C)=CCC1(CO)CCCN(Cc2cnc(N3CCOCC3)nc2)C1 (centres undefined) | -21.22
32 | Cc1ccc(CCN2C(=O)CC[C@H]3CN(Cc4cnn(C)c4)CC[C@H]32)o1 | 42.08
33 | COc1ccccc1C(=O)N(C)C1CCN(c2ccccn2)CC1 | 177.1
34 | O=C(c1ccc(SC(F)(F)F)cc1)N1CCOCC1c1ncon1 (centres undefined) | -6.89
35 | O=C(O)CN1CCC2(CCc3ccccc32)CC1 | -5.092
36 | COc1ccc(CNC(=O)N2CCOCC2C2CC2)cc1C (centres undefined) | 12.32
37 | O=C1OCCN1Cc1cccc(F)c1C(F)(F)F | -13.53
38 | CC(C)c1nc(S(=O)(=O)Nc2ccnn2C2CCCC2)c[nH]1 | -16.48
39 | Cc1cccc2c1OCCCC2NCc1nccn1Cc1ccccc1 (centres undefined) | -13.33
40 | COc1ccc(CN2CCOC[C@H](OCc3ccccc3)C2)cc1 | -4.744
41 | c1ccc(-c2noc3c2CN(CC2CC2)CC3)cc1 | 5.665
42 | O=C(O)c1csc(S(=O)(=O)Nc2cccc(OC(F)F)c2)c1 | -1.91
43 | O=c1[nH]nc(C2CC2)n1-c1cccc(Cl)c1 | 12.75
44 | COCCOc1ccc(NC(=O)N2CCCC2c2cc(C)no2)cn1 (centres undefined) | -1.531
45 | Cc1ccc(C(O)CNC(=O)c2cccnc2O)cc1 (centres undefined) | -65.97
46 | CCn1nccc1C(=O)N1CCCCC1CCc1ccc(O)cc1 (centres undefined) | 1.71
47 | CCN1C(=O)C2(CCOCC2)c2cc(NC(=O)COC)ccc21 | 1.52
48 | Cc1ccc(-c2ncc(CNc3cnccc3CO)s2)cc1 | -6.325
49 | Cn1nc(COCC2CC2)c2c1CCN(Cc1cccs1)C2.O=C(O)C(F)(F)F | 99.16

— ChEMBL document CHEMBL3988442, “University of Dundee, Small-Polar-MMV Screening Library” (2021)
